Results from PubChem BioAssay AID1814 (Broad Institute, 2009).
The campaign covered roughly 300,000 compounds. About 22,000 (7.3%) were called active. About 2% were inconclusive and are not listed. The full list was thinned out, with actives kept by preference. A number with no mark means an inactive call. No stated cut-off is given here; in the data, active means activity score below about -60%; inconclusive means mostly about -28% to -61%; inactive means positive scores.

Test: Activators working through SNCA 5'UTR binding (MLPCN) (AID 1814)
Conditions: alpha-synuclein 5'UTR reporter, activators screen; hits give low values; tested at 7.5 µM

SMILES	activity score
Oc1c(Br)cccc1/C=N/Nc1c(F)c(F)c(F)c(F)c1F	-72.3% (active)
O=C(Nc1ccc2c(c1)OCCO2)c1cnccn1	-68.9% (active)
CC(C)COC(=O)c1ccc(NC(=O)C2C3C=CC(C3)C2C(=O)O)cc1 (stereo not drawn)	-101% (active)
O=C(NC1CC1)c1ccc(-c2ccccc2)cc1	-142% (active)
Cc1sc2ncnc(N3CCC(C(=O)Nc4nc5ccc(Cl)cc5s4)CC3)c2c1C	-183% (active)
CCc1ccc(NC(=O)Nc2ccncc2)cc1	-76.8% (active)
O=C(/C=C/c1ccc([N+](=O)[O-])o1)NNC(=O)c1ccc(F)cc1	-94.3% (active)
CCS(=O)(=O)C1=NSC2=NC(=O)/C(=C\c3cc(C)n(-c4cccc(OC)c4)c3C)C(=N)N21	-130% (active)
Cc1ccc(-c2cc(C(=O)NCc3cn(C)nc3C)c3cc(Br)ccc3n2)cc1	-87.5% (active)
O=C(CNC(=O)c1ccc(F)cc1)c1ccccc1	-128% (active)
CC(=O)Nc1ccccc1C(=O)C(=O)Nc1ccc(F)cc1	-64.9% (active)
CN(C)CCCN(C(=O)c1ccc(S(=O)(=O)N2CCCCCC2)cc1)c1nc2ccc(Br)cc2s1	75.3%
Clc1ccc(Nc2ccc3ccccc3n2)cc1	-61.9% (active)
Cc1[nH]n(C(N)=S)c(=O)c1N=Nc1ccc(Cl)cc1Cl	-112% (active)
CNc1nc2c(C)cccn2c(=O)c1C=Nc1ccc(OC)cc1	-108% (active)
COc1ccc2c(c1)CCc1cn3ncc(C#N)c3nc1-2	68.1%
Cc1ccc(-c2csc(-c3cc(C)on3)n2)cc1	-149% (active)
CCCCCn1c(=O)c(C(=O)OCC)c(Cl)c2ccccc21	92.6%
O=C(Cc1ccc(F)cc1)N/N=C/c1ccc2c(c1)OCO2	-93.4% (active)
COc1ccc(-c2nnc(SC(C)C#N)o2)cc1 (stereo not drawn)	-98.3% (active)
COc1ccc(/C(O)=C2/C(=O)C(=O)N(CCCN(C)C)C2c2ccccc2)cc1OC (stereo not drawn)	-86.9% (active)
Cc1cccc(NC(=S)NC(=O)c2ccc(Br)o2)c1	-131% (active)
Cc1nc(C)c(-c2csc(NCCc3ccccc3)n2)s1	-84.7% (active)

SMILES	activity score
COc1cc(NC(=S)N2CCCC(C)C2)c(OC)cc1Cl (stereo not drawn)	-79% (active)
Cc1onc(-c2ccccc2Cl)c1C(=O)N(Cc1ccc(N(C)C)cc1)C(C)C	73.1%
O=C(Nc1ccccc1)c1ccc(NC(=O)c2cccs2)cc1	-107% (active)
Cc1c(C(=O)NCC2CCCO2)sc2nc(-c3ccccc3)cn12 (stereo not drawn)	-102% (active)
COc1ccc(C2CC(c3cccs3)=Nc3ccccc3S2)cc1OC (stereo not drawn)	-90.7% (active)
CC(C)n1c(O)c(N=Nc2ccccn2)c2ccccc21	-76.9% (active)
CCC(C)NC(=O)CCCc1ccccc1 (stereo not drawn)	-63.7% (active)
COc1ccc(OCc2cc(C(=O)N3CCCC3)no2)c2ccccc12	-148% (active)
CCCCNc1ccc(C(=O)Nc2cccc(C)n2)cc1[N+](=O)[O-]	-102% (active)
COc1ccc2nc(N3CCN(C(=O)c4ccc([N+](=O)[O-])o4)CC3)sc2c1	-160% (active)
FC(F)Oc1ccc(NC(=S)NCc2ccco2)cc1Cl	-62.2% (active)
COc1ccccc1Nc1ncnc2c1oc1ccccc12	-147% (active)
OCCN1CCN(C(=S)c2ccc(-c3ccccc3)cc2)CC1	88%
COc1ccc(/C=C2\SC(=O)N(CCC(=O)NC3CCS(=O)(=O)C3)C2=O)cc1 (stereo not drawn)	-71.6% (active)
CC(=O)c1sc(NC(=O)c2ccc(C)cc2)nc1C	-112% (active)
O=C1c2ccccc2C(=O)N1CCOc1ccc(F)cc1	-91.2% (active)
O=C(O)c1cccc(N=NN2CCCCCC2)c1	-74.8% (active)
CCN1CCN(c2ccc([N+](=O)[O-])cc2C(=O)c2ccc(Cl)cc2)CC1	-107% (active)
C=CCNC(=O)c1ccc2c3n(nc2c1)-c1ccc(C)cc1CO3	-197% (active)
O=[N+]([O-])c1ccc2c(c1)Nc1nc3ccccc3nc1N2	-94.2% (active)
O=C(Cn1cnc2c(cnn2-c2ccccc2)c1=O)NCc1ccccc1	-148% (active)
C=CCNc1cnn(-c2ccc(C)cc2)c(=O)c1Cl	-80.9% (active)
CCCc1cc(C(=O)Nc2ccc(C(=O)OC)cc2)cs1	-74% (active)

SMILES	activity score
Cc1c(Cl)c([N+](=O)[O-])nn1Cc1ccc(C(=O)N/N=C\c2cc(Cl)ccc2O)o1	81.2%
Cc1ccc(NC(=O)c2sc3nc(N)c(C#N)cc3c2N)cc1	-133% (active)
CCN1C(=O)/C(=C2\SC(N3CCCCC3)=NC2=O)c2ccccc21	-151% (active)
CCNC(=O)N1CCNC(=O)C1CC(=O)Nc1ccc(C(=O)OCC)cc1 (stereo not drawn)	-69.7% (active)
COc1ccc(C(=O)CCc2ccccc2O)c(OC)c1	-128% (active)
S=C(Nc1ccc(Br)cc1Cl)N1CCC2(CC1)OCCO2	-70.7% (active)
COc1ccc(C(=O)Nc2ccccc2C(=O)N/N=C/c2ccccc2OC)cc1	-124% (active)
Cn1nc(C(F)(F)F)cc1-c1ccc(/C=C(\C#N)C(=O)c2cccc(C(F)(F)F)c2)s1	-76.5% (active)
Cc1ccc(-c2noc(C3CCCN(C(=O)c4cccc(Cl)c4)C3)n2)o1 (stereo not drawn)	-109% (active)
Cc1cccc(OCC(=O)Nc2ccccc2F)c1	-140% (active)
COc1ccc(-c2nc3n(c2Br)CCC3)cc1	-122% (active)
COc1ccc(-n2ncc3c(N4CCc5ccccc54)ncnc32)cc1	-240% (active)
C/C(=N\Nc1ncc(Cl)cc1Cl)c1ccc(S(=O)(=O)NCc2ccco2)cc1	-141% (active)
COC(=O)c1c(NC(=O)c2ccccc2F)sc2c1C(C(=O)OC)CC2 (stereo not drawn)	-72.4% (active)
CCOC(=O)C1(Cc2ccccc2C)CCCN(C(=O)c2ccc(COC)o2)C1 (stereo not drawn)	-84.1% (active)
CC1CCc2sc3nc(N4CCN(CCO)CC4)n4ncnc4c3c2C1 (stereo not drawn)	-73.1% (active)
O=C(Nc1ccc(N2CCOCC2)cc1)c1ccc2c(c1)OCO2	-121% (active)
Cc1c(C)c2cc3c4c(oc3c(C)c2oc1=O)CCCC4	-61.9% (active)
CC1CCc2c(sc3nc4n(c(=O)c23)CCS4)C1 (stereo not drawn)	-71.6% (active)
COc1ccccc1N1CCN(C(=O)CSc2ncnc3c2cnn3-c2ccc(C)c(C)c2)CC1	-144% (active)
OCCCN1c2ccccc2Nc2nnc(-c3ccccc3)cc21	-189% (active)
Cc1ccc2nc(-c3ccc(Br)cc3)cn2c1	63.2%
